Assay results published in ChEMBL document CHEMBL1961873, “Compounds: GSK PKIS; Assays: Nanosyn kinase panel” (2012).

Columns and labels:
[1] = target: T1, Inhibitor of nuclear factor kappa-B kinase subunit epsilon (Homo sapiens) (UniProt Q14164); settings: at 1 µM;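 also: reported values are averaged percent inhibition figures against human IKKε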
T1 sequence (whole entry): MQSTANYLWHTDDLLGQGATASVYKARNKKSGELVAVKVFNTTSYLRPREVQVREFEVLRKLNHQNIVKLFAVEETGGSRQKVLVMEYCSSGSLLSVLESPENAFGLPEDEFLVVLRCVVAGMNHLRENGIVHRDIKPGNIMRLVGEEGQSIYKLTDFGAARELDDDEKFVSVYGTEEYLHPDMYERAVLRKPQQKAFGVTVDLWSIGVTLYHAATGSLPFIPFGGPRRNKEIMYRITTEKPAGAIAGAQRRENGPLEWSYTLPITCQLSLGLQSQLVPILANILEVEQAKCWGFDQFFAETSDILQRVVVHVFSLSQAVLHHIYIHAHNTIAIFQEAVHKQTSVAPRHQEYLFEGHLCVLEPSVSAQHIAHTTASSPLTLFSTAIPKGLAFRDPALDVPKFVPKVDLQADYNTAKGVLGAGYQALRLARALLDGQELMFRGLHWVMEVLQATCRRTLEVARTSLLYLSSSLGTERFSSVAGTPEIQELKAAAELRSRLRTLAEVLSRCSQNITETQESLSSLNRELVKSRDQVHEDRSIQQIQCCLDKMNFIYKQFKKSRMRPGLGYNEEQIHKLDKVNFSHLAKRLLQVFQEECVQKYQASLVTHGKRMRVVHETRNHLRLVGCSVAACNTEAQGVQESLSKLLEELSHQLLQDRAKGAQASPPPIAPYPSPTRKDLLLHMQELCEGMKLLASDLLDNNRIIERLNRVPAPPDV

[2] = target: T2, Serine/threonine-protein kinase Nek1 (Homo sapiens) (UniProt Q96PY6); settings: at 0.1 µM
T2 sequence (whole entry): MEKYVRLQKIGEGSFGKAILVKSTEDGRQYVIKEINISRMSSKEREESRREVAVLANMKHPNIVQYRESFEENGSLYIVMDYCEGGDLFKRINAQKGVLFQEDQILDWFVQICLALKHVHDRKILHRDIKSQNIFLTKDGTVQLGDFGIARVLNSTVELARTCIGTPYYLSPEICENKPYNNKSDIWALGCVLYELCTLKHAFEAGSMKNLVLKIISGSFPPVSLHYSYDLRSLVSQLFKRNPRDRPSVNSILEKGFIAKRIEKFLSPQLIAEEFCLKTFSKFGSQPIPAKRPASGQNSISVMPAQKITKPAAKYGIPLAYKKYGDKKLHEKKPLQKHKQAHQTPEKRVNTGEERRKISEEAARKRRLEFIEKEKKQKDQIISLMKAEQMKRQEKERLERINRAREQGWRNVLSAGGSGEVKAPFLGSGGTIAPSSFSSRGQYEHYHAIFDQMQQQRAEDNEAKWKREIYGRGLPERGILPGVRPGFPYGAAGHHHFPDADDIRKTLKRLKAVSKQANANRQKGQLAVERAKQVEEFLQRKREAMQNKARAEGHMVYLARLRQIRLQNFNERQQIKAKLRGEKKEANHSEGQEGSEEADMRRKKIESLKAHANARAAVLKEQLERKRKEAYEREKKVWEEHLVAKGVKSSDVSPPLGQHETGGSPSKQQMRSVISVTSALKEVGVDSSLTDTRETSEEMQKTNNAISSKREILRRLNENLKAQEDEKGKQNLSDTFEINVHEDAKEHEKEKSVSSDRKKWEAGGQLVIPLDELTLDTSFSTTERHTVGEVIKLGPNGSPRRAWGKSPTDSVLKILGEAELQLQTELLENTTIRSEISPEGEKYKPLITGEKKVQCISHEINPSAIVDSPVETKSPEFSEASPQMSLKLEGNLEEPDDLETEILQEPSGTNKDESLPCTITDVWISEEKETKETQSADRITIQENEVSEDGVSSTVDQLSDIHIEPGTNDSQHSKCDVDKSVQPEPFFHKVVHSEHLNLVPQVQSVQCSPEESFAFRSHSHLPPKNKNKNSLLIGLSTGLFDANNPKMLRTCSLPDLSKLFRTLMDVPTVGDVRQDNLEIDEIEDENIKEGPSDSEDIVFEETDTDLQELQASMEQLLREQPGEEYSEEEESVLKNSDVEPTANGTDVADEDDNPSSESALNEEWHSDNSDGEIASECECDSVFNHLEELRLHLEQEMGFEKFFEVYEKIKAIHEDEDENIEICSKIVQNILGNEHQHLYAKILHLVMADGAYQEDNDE

[3] = target: T2, Serine/threonine-protein kinase Nek1 (Homo sapiens); settings: at 1 µM
[4] = target: T3, Serine/threonine-protein kinase Nek2 (Homo sapiens) (UniProt P51955); settings: at 0.1 µM
T3 sequence (whole entry): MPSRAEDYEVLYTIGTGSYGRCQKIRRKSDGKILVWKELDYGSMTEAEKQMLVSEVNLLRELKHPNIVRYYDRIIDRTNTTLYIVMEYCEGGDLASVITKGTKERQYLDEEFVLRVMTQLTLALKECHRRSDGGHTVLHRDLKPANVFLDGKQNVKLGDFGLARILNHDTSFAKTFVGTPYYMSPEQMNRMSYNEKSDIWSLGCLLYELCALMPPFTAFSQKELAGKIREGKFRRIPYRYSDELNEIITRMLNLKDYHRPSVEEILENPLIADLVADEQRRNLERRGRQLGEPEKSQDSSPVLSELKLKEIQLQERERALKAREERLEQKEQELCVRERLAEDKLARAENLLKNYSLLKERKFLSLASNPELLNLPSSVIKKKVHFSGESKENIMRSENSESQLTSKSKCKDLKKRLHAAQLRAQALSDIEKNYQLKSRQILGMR

[5] = target: T3, Serine/threonine-protein kinase Nek2 (Homo sapiens); settings: at 1 µM
[6] = target: Serine/threonine-protein kinase Nek6 (Homo sapiens) (UniProt Q9HC98); settings: at 0.1 µM
Serine/threonine-protein kinase Nek6 (Homo sapiens), sequence (Q9HC98 whole entry): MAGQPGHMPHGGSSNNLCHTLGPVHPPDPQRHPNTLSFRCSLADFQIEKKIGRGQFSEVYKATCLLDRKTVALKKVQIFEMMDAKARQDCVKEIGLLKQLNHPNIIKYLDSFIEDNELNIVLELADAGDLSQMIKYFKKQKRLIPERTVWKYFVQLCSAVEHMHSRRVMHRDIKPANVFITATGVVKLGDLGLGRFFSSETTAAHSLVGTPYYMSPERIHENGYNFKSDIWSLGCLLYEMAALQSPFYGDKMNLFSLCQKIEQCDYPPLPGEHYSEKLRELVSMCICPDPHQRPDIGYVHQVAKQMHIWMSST

[7] = target: Serine/threonine-protein kinase Nek6 (Homo sapiens) (UniProt Q9HC98); settings: at 1 µM
[8] = target: Serine/threonine-protein kinase Nek7 (Homo sapiens) (UniProt Q8TDX7); settings: at 0.1 µM
Serine/threonine-protein kinase Nek7 (Homo sapiens), sequence (Q8TDX7 whole entry, looked up): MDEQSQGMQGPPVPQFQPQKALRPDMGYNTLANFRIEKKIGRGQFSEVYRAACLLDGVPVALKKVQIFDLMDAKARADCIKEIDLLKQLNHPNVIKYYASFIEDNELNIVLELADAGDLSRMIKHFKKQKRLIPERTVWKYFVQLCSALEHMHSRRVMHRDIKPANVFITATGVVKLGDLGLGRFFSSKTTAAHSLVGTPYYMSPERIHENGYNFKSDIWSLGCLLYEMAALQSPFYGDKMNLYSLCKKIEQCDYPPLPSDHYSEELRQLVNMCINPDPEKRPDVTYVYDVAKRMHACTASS

[9] = target: Serine/threonine-protein kinase Nek7 (Homo sapiens) (UniProt Q8TDX7); settings: at 1 µM
[10] = target: T4, Serine/threonine-protein kinase Nek9 (Homo sapiens) (UniProt Q8TD19); settings: at 0.1 µM
T4 sequence (whole entry): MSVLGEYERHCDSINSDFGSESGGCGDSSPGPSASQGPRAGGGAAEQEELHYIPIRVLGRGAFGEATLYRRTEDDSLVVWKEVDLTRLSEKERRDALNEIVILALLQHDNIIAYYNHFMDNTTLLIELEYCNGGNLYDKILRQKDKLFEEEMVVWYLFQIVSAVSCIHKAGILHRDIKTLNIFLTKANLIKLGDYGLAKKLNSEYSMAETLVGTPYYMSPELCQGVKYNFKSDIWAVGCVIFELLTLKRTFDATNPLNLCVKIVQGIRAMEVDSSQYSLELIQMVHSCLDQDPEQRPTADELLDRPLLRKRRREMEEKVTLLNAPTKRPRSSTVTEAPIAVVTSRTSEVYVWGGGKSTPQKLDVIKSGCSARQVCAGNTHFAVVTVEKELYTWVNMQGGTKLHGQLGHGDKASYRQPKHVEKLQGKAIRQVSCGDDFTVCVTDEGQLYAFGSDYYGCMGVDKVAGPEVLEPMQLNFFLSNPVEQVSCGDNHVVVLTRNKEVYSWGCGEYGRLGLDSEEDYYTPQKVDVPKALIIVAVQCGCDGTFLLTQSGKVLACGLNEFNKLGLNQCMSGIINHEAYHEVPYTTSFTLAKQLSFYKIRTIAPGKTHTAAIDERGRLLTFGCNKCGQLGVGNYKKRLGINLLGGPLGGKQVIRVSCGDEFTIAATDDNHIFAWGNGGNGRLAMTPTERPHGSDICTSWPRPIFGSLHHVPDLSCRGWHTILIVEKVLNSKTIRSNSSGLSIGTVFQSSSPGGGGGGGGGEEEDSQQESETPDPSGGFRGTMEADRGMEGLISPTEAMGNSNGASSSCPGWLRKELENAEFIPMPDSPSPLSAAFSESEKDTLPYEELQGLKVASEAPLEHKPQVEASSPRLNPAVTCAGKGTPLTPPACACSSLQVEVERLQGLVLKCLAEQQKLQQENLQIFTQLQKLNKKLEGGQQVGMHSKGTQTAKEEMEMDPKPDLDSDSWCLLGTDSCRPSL

[11] = target: T4, Serine/threonine-protein kinase Nek9 (Homo sapiens); settings: at 1 µM
[12] = target: Serine/threonine-protein kinase PLK1 (Homo sapiens) (UniProt P53350); settings: at 0.1 µM
Serine/threonine-protein kinase PLK1 (Homo sapiens), sequence (P53350 whole entry): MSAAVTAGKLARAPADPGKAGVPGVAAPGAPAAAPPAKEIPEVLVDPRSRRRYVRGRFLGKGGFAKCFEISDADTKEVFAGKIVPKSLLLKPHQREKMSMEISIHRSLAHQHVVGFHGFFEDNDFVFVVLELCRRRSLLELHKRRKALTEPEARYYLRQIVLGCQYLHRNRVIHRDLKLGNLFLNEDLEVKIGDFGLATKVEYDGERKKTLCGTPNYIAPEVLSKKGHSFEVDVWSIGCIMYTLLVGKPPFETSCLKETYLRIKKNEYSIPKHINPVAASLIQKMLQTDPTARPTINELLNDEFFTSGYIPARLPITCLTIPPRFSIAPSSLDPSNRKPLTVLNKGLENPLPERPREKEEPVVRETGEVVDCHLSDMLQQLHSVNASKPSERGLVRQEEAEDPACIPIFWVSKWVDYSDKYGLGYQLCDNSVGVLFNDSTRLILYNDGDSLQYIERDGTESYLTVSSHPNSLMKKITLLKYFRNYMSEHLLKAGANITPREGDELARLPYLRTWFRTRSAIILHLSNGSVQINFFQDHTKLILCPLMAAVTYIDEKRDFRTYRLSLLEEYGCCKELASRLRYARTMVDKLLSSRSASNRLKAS

[13] = target: Serine/threonine-protein kinase PLK1 (Homo sapiens) (UniProt P53350); settings: at 1 µM
[14] = target: T5, Dual specificity protein kinase TTK (Homo sapiens) (UniProt P33981); settings: at 0.1 µM
T5 sequence (whole entry): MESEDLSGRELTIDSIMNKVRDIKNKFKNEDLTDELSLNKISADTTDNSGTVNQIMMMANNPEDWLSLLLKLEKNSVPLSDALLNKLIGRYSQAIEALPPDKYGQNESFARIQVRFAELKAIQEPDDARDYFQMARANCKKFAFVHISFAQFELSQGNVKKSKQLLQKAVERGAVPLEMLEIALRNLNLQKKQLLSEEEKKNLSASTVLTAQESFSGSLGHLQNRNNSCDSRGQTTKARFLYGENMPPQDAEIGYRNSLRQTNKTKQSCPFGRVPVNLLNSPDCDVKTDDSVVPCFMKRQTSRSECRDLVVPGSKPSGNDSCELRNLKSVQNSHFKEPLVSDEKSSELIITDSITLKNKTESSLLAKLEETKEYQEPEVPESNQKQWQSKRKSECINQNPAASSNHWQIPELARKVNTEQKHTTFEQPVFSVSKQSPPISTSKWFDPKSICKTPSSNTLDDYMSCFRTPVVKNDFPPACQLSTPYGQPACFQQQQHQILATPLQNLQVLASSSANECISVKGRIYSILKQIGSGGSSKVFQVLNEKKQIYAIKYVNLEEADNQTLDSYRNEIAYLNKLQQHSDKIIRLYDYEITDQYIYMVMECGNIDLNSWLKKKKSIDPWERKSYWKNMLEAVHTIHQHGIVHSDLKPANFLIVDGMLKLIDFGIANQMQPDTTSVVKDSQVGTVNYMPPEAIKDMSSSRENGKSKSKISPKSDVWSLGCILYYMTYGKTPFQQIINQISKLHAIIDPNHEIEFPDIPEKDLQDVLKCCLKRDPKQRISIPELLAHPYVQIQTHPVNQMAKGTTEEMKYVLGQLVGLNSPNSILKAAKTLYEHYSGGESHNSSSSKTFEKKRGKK

[15] = test system: T6, Receptor-type tyrosine-protein kinase FLT3 (Homo sapiens), P36888 [D835Y]; settings: at 1 µM
T6 sequence (whole entry): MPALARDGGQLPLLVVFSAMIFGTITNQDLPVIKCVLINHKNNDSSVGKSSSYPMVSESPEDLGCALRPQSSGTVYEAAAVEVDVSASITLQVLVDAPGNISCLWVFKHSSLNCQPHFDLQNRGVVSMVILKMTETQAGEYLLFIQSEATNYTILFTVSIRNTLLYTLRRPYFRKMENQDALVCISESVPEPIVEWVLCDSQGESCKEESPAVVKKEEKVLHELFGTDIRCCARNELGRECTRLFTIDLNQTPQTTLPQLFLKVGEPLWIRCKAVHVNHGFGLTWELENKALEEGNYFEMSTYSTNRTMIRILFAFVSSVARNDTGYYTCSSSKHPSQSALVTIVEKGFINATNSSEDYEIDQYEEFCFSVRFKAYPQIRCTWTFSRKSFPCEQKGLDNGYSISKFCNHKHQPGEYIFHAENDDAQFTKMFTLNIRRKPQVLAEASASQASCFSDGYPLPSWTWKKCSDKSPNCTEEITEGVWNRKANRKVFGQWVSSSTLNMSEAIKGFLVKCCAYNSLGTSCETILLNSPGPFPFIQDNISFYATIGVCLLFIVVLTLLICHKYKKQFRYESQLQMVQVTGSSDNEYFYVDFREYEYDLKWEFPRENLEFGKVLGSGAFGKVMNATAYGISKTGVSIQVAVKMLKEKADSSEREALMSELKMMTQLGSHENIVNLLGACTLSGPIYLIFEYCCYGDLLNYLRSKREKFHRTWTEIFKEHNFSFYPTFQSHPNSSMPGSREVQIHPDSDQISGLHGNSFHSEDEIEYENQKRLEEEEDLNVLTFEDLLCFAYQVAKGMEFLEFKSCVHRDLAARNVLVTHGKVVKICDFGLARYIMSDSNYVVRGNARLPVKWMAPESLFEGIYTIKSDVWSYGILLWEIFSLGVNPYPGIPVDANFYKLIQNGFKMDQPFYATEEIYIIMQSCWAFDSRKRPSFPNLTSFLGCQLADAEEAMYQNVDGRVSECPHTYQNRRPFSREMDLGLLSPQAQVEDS

[16] = target: Vascular endothelial growth factor receptor 3 (Homo sapiens) (UniProt P35916); settings: at 0.1 µM
Vascular endothelial growth factor receptor 3 (Homo sapiens), sequence (P35916 whole entry): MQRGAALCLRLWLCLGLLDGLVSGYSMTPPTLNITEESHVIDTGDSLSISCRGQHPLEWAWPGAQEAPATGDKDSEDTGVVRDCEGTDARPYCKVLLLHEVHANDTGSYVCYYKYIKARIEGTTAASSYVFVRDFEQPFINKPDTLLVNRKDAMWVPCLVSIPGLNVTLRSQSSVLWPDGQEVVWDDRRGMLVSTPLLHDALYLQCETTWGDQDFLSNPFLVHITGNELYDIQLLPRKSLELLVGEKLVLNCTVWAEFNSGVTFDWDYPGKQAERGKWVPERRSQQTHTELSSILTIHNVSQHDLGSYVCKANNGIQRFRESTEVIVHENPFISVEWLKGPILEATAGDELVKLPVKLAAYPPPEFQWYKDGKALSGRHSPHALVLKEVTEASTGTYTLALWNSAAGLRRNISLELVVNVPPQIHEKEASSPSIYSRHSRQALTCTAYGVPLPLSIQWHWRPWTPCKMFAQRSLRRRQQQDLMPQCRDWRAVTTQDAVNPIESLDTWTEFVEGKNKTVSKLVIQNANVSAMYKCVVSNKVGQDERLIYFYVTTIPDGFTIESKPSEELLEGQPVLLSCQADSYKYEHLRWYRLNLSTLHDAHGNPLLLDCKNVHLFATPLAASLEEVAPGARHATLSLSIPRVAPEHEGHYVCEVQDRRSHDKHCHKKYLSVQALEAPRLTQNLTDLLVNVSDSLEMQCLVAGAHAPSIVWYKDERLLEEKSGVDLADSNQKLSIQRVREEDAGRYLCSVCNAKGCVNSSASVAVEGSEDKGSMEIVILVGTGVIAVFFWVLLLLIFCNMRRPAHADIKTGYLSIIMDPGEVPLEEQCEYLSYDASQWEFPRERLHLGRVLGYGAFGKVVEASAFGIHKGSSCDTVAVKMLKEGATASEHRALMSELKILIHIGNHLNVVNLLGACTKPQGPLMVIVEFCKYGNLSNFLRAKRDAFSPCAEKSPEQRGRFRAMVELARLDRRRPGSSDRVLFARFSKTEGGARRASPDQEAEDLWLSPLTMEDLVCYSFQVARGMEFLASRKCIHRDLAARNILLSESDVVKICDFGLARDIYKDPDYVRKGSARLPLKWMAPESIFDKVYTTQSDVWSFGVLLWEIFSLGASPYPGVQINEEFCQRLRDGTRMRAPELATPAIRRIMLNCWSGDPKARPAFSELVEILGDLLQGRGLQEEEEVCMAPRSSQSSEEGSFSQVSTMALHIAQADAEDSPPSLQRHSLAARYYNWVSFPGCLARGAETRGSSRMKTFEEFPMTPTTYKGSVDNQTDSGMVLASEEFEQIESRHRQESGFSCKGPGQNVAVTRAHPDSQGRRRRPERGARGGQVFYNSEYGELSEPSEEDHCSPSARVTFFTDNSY

[17] = target: Vascular endothelial growth factor receptor 3 (Homo sapiens) (UniProt P35916); settings: at 1 µM
[18] = target: Macrophage colony-stimulating factor 1 receptor (Homo sapiens) (UniProt P07333); settings: at 0.1 µM
Macrophage colony-stimulating factor 1 receptor (Homo sapiens), sequence (P07333 whole entry): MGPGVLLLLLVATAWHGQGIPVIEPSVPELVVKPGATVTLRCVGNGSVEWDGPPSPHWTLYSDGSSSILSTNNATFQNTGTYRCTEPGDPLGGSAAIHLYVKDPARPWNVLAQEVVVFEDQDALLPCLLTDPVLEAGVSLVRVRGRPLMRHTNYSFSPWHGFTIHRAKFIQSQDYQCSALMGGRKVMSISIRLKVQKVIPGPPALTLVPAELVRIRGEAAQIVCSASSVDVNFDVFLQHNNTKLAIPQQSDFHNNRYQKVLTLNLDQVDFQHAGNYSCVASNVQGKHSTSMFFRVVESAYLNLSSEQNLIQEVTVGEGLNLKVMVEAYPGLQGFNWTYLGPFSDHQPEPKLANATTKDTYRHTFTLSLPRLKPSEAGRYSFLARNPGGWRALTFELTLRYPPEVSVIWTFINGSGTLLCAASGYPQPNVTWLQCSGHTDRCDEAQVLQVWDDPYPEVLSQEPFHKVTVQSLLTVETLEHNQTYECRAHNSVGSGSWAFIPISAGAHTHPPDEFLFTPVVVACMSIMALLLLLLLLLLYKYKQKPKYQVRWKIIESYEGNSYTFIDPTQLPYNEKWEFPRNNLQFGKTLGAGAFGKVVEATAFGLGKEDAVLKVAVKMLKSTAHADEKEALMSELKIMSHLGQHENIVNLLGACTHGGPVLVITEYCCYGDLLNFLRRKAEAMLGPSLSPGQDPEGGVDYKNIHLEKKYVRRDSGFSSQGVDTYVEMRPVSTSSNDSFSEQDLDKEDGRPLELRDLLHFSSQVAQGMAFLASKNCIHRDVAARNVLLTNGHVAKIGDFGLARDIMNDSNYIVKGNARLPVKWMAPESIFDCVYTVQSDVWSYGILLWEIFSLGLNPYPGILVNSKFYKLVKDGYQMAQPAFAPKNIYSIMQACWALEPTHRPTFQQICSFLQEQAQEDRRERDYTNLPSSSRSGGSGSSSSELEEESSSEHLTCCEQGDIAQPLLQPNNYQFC

[19] = target: Macrophage colony-stimulating factor 1 receptor (Homo sapiens) (UniProt P07333); settings: at 1 µM
[20] = target: Tyrosine-protein kinase Fyn (Homo sapiens) (UniProt P06241); settings: at 0.1 µM
Tyrosine-protein kinase Fyn (Homo sapiens), sequence (P06241 2-537 limits assumed): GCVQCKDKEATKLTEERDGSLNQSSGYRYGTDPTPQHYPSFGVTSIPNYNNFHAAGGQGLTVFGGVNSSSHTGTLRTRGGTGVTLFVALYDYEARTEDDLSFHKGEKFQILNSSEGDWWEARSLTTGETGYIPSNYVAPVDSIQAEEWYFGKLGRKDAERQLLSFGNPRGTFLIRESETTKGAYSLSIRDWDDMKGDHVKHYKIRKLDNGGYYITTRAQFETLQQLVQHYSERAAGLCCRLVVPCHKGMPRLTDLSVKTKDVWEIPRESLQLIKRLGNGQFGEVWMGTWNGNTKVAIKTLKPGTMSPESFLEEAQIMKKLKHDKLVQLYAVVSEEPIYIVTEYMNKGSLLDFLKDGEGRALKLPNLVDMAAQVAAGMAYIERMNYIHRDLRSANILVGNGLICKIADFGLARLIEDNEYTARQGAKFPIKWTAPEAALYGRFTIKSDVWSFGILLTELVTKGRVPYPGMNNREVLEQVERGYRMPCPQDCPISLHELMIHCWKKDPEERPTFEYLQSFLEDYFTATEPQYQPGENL

Row | Compound | inhibition [1] [%] | inhibition [2] [%] | inhibition [3] [%] | inhibition [4] [%] | inhibition [5] [%] | inhibition [6] [%] | inhibition [7] [%] | inhibition [8] [%] | inhibition [9] [%] | inhibition [10] [%] | inhibition [11] [%] | inhibition [12] [%] | inhibition [13] [%] | inhibition [14] [%] | inhibition [15] [%] | inhibition [16] [%] | inhibition [17] [%] | inhibition [18] [%] | inhibition [19] [%] | inhibition [20] [%]
1 | Cc1ccc(O)cc1Nc1ccnc2cc(-c3ccccn3)ccc12 | 4.69 | 2.99 | 2.32 | 5.83 | 4.75 | 5.8 | -1.66 | 3.67 | 3.3 | 2.78 | -1.26 | 3.38 | 4.98 | 6.34 | 4.47 | 62.5 | 88.8 | 4.3 | 20.4 | 55.6
2 | COc1ccc(-c2oc3ncnc(N)c3c2-c2ccc(NC(=O)Nc3cc(C(F)(F)F)ccc3F)cc2)cc1 | 9.69 | 5.73 | 16.9 | 5.08 | 7.47 | 2.43 | 3.73 | 3.58 | -1.9 | 6.04 | 39.3 | 5.59 | 4.48 | 8.85 | 47.1 | 47.4 | 98.4 | 21.9 | 90.2 | 8
3 | CCn1c(-c2nonc2N)nc2cnc(Oc3cccc(NC(=O)c4ccc(N(C)C)cc4)c3)cc21 | 14.1 | 1.17 | 4.28 | 2.85 | 1.24 | 0.89 | 2.25 | 3.09 | 1.46 | 7.55 | 5.29 | 1.86 | 1.97 | 3.52 | 0.83 | 0.61 | 2.01 | -0.02 | 0.23 | 1.66
